# From PubChem BioAssay
# ALDH1A1 inh: qHTS Assay for Inhibitors of Aldehyde Dehydrogenase 1 (ALDH1A1); actives 7.3% (n = 220,000); Purified ALDH1A1, NADH fluorescence, propionaldehyde substrate; Aldehyde dehydrogenase 1A1 (Homo sapiens), P00352; Potency, µM (top dose mostly 75.3 µM), for the others: at the highest dose activity, negative = inhibition, usual class: inhibitors; AID 1030, 2008; active = well fitted inhibition curve with a large enough effect, not every such curve was filed as active; inconclusive = small, poorly fitted or top-dose-only effect, or another doubt; inactive = no such curve, though single readings can be large or run the other way;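 note: plate controls were no enzyme wells and a reference inhibitor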
# Target sequence (P00352 whole entry, looked up): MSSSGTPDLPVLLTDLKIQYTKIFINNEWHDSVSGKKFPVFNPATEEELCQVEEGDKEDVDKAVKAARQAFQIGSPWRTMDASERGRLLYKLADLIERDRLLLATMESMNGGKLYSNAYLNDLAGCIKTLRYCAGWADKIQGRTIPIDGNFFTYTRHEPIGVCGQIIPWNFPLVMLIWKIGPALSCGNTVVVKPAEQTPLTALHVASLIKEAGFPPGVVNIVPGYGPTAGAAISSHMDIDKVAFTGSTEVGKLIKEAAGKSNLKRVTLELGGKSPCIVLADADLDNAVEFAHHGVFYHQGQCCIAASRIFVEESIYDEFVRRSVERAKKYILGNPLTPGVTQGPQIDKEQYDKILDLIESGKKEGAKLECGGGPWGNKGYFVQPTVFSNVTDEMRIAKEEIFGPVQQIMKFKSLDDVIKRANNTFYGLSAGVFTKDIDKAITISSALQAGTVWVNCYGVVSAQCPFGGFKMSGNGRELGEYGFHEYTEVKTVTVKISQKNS
# Tau FP inhib: qHTS for Inhibitors of Tau Fibril Formation, Fluorescence Polarization | Potency, µM (doses to about 57.7 µM), without a hit: top-dose activity, negative = inhibition, actives largely listed as inhibitors | actives 0.39% (n = 280,000) | Microtubule-associated protein tau (Homo sapiens), P10636 | K18 P301L tau heparin fibrillization, Alexa594 FP, 6 h; note: nearly all actives have a fitted effect of over 55% in size
# Target sequence (P10636 561-689 P618L limits assumed): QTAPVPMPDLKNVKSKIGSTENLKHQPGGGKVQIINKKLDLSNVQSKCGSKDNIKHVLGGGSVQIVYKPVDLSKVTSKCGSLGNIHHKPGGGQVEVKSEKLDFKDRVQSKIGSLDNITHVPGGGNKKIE
#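 Quantitative HTS format: compounds meet 15 uM recombinant K18 P301L tau and Alexa 594-tau tracer in 100 mM sodium acetate pH 7; 20 uM heparin triggers fibrillization at 37 C over 6 hr; FP gives the signal.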
# Tau fibril ThT: qHTS for Inhibitors of Tau Fibril Formation, Thioflavin T Binding. recombinant tau K18 P301L, heparin-induced fibrillization, ThT fluorescence. Potency, µM (top dose mostly 57.4 µM), inactives show at the highest dose activity, negative = inhibition, most hits filed as inhibitors. actives 2.1% (n = 270,000). AID 1460, 2008; note: nearly all actives have a fitted effect of over 55% in size
#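 Heparin-induced (20 uM) aggregation of recombinant human K18 P301L tau, 15 uM unlabeled with 0.24 uM labeled, pH 7 acetate buffer, 6 hr at 37 C with compound. Fibrils quantified by 30 uM ThT fluorescence after 1 hr ambient incubation.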
# NPSR antagonist: qHTS Assay for Antagonists of the Neuropeptide S Receptor: cAMP Signal Transduction; Potency, µM (top dose mostly 38.3 µM), without a hit: at the top dose activity change, negative = inhibition, actives largely listed as inhibitors; CHO-NPSR cells, cAMP TR-FRET, antagonist mode; AID 1461, 2008; actives 1% (n = 220,000); note: nearly all actives have a fitted effect of over 50% in size
# Tau fluor counter: Counterscreen qHTS for Inhibitors of Tau Fibril Formation, Fluorescence Polarization; AID 1463, 2008; actives 0.93% (n = 280,000); tau K18 P301L (four-repeat tau fragment) Alexa594 fluorescence, heparin fibrillization; Potency, µM (top dose mostly 57.7 µM), for inactives: at the highest dose activity change, negative = decrease; note: nearly all actives have a fitted effect of over 55% in size
#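 Human K18 P301L tau (15 uM unlabeled plus 0.24 uM Alexa 594-labeled, final) in 100 mM sodium acetate pH 7 was mixed with compound and 20 uM heparin and incubated 6 hr at 37 C.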
# HPGD inh: qHTS Assay for Inhibitors of HPGD (15-Hydroxyprostaglandin Dehydrogenase). purified HPGD, NADH fluorescence kinetic, PGE2 substrate. actives 4.3% (n = 150,000). Potency, µM, inactives show top-dose activity change, negative = inhibition, usual class: inhibitors; active = well fitted inhibition curve with a large enough effect, not every such curve was filed as active; inconclusive = small, poorly fitted or top-dose-only effect, or another doubt; inactive = no such curve, though single readings can be large or run the other way
#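 NADH formation kinetics: reaction with 30 uM PGE2 and 1 mM NAD+ (final), 20 nM enzyme, Tris-HCl pH 8 with Tween 20, after 15 min compound preincubation at room temperature. Fluorescence change, last versus first of five reads.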
# Starred values were filed as active, the others as inactive; ? = inconclusive; nt = not tested or not shown; [ ] = remark or other dose. Sampled rows, rich in hits. Any-hit rate of the full collection: about 9.5%. Unless noted, calls come from the whole dose curve; as a rule, active = well fitted curve in the direction sought with a large enough effect; inconclusive = small, poorly fitted or top-dose-only effect, or another doubt; inactive = no such curve, though single readings can be large; an effect the other way counts as inactive or inconclusive. Unless noted, % is set by controls: 0 for no effect and ±100 for the full control effect; potency is the fitted concentration of half-maximal effect.
SMILES,ALDH1A1 inh,Tau FP inhib,Tau fibril ThT,NPSR antagonist,Tau fluor counter,HPGD inh
COC(=O)NCCOc1nc(N(C)C)nc(N(C)C)n1,-2%,5%,-2%,3%[46.1 µM],-5%,-11%
Cc1ccc(Cl)cc1N1CCN(Cc2cc(=O)n3ccsc3n2)CC1,3%,-6%,-7%,-2%,-7%,nt
COC(=O)/C(C#N)=C1/C=Cc2ccccc2N1C,4%,-4%,-13%,-1%[46.1 µM],-4%,-21%
CC(C)c1ccc(NC(=S)NCCc2c[nH]c3ccccc23)cc1,?,2%,?,-20%,11µM*[quencher],-15%
O=C(O)c1ccccc1C(=O)N1CCN(c2ccccc2)CC1,16µM*,5%,7%,2%[46.1 µM],10%,-12%
Cc1ccc(C(=O)c2no[n+]([O-])c2C(=O)c2ccc(C)cc2)cc1,0.5µM*,?,14µM*,-17%,-29%,20µM*
COc1ccc(Nc2nc(-c3cccs3)nc3ccccc23)c(OC)c1,-15%,-6%,?,-19%,10µM*[quencher],-28%
COc1ccc2c(c1)-c1nc(NC(=O)c3ccc(Cl)cc3)sc1CC2,nt,-16%,-4%,nt,-16%,nt
CC(=O)Nc1ccc(S(=O)(=O)Nc2nnc(CC(C)(C)C)s2)cc1,3%,18%,4µM*,1%,-33%,nt
Cc1ccccc1-c1cc(C(=O)Nc2sc(C)c(C)c2C(N)=O)c2ccccc2n1,?,?,22µM*,-21%[46.1 µM],?,32µM*
CC(=O)N1CCC[C@@]2(CCN(c3ccncc3)C2)C1,-5%,nt,nt,nt,nt,-1%
Cc1ccc(N(C(=O)Cn2nnc3ccccc32)C(C(=O)NCc2ccccc2)c2ccccn2)cc1 (stereo unspecified),4%,-4%,-11%,-9%,-13%,1%
Cc1cc(Nc2sc(C(=O)c3ccc(F)cc3)c(N)c2C(=O)Nc2ccc(F)cc2)ccc1Cl,nt,-12%,20µM*,nt,10µM*[quencher],nt
COc1cc(/C=C/[N+](=O)[O-])ccc1OCc1cccc(C(=O)O)c1,28µM*,?,?,-59%,23%,nt
Cc1onc(-c2ccccc2)c1C(=O)NC(=S)NNC(=O)c1ccncc1,18µM*,-12%,-12%,7%,-5%,-21%
COc1ccc(O)c(-c2cc(-c3cccc(Br)c3)n[nH]2)c1,4%,2%,?,-26%[46.1 µM],14µM*[quencher],?
COc1ccc(-c2cn3ccccc3n2)cc1[N+](=O)[O-],?,3%,?,13%,-14%,-8%
Cn1c(Cc2ccccc2)nnc1SCC(=O)c1ccc(Br)s1,14µM*,-14%,?,-17%[46.1 µM],-11%,28µM*
CCCN(c1ccccc1CC)S(=O)(=O)c1ccc2c(c1)CC(C)N2C(=O)C1CC1 (stereo unspecified),nt,4%,-14%,nt,-12%,nt
CCCCCC(=O)Nc1nc(C)c(-c2csc(Nc3cc(Cl)ccc3C)n2)s1,?,7%,?,-6%[46.1 µM],?,-15%
COc1ccc2c(c1)Cc1sc(NC(=O)c3cccc(Br)c3)nc1-2,nt,-6%,4µM*,nt,?,nt
COc1cc(NS(=O)(=O)c2ccc(NC(C)=O)cc2)nc(OC)n1,?,12%,-1%,-7%[46.1 µM],-1%,2%
COc1ccc(S(=O)(=O)Oc2cccc(/C=N/N=C3/NC(=O)C(CC(=O)O)S3)c2)cc1 (stereo unspecified),8.9µM*,?,-19%,-18%,-14%,nt
CCCCn1c(N)c(-c2nc3ccccc3o2)c2c([N+](=O)[O-])nn(CC)c(=O)c21,8%,15%,-10%,9%,-13%,-12%
COc1ccccc1NC(=O)COC(=O)c1ccc([N+](=O)[O-])s1,10µM*,4%,?,1%,-19%,nt
SMILES,ALDH1A1 inh,Tau FP inhib,Tau fibril ThT,NPSR antagonist,Tau fluor counter,HPGD inh
COc1ccc(C(=O)c2coc3ccc(O)c(CN4CCCCC4)c23)cc1,13µM*,-2%,-19%,?,-6%,-17%
O=C1c2ccccc2C(=O)N1CCSc1n[nH]c(=S)s1,2.2µM*,-11%,-14%,-4%[46.1 µM],-8%,?
CC(C)C[C@@H](CC(=O)N[C@@H](CCC(=O)O)CC(=O)O)NC(=O)[C@@H]1CNCC[C@H]1NC(=O)C[C@@H](NC(=O)C[C@H](CO)NC(=O)[C@@H]1CCCC[C@H]1N)C(C)C,13%,-2%,-5%,nt,0%,-3%
COc1ccccc1N1CCN(S(=O)(=O)CCNC(=O)Cc2ccc(Cl)cc2)CC1,nt,10%,3%,nt,-7%,nt
N#Cc1ccc2c(c1)NC(=O)C1CCCN21 (stereo unspecified),?,?,20µM*,-3%,-17%,nt
Cc1sc2nc(CSc3nc4ccccc4s3)[nH]c(=O)c2c1C,7.9µM*,-9%,?,-35%,-25%,nt
C[C@H](CCC(=O)O)[C@H]1CC[C@@H]2[C@H]3[C@@H](CC[C@@]21C)[C@]1(C)CC[C@H](O)C[C@@H]1C[C@@H]3O,-5%[20.9 µM],nt,nt,nt,nt,-2%
O=C(O)CCCN1C(=O)/C(=C/c2ccncc2)SC1=S,nt,?,-17%,-9%,4%,nt
CCC(C)NC(=O)c1ccc2c(SCC(=O)O)c3c(nc2c1)CCCC3 (stereo unspecified),?,-4%,-17%,-5%,-9%,22µM*
Cc1ccc(C)c(-n2c(C)cc(/C=N/NC(=O)c3c(C)nc4cc(C)ccn34)c2C)c1,13µM*,7%,-4%,?,-6%,?
Cc1cc(C(=O)Nn2c(C3CCCCC3)nc3ccccc3c2=O)ccc1[N+](=O)[O-],22µM*,-2%,-4%,-7%,-21%,-5%
CCC1Oc2ccc(C)cc2N(CC(=O)NCCc2ccccc2)C1=O (stereo unspecified),nt,-9%,8%,nt,1%,nt
O=C(COc1cc(F)ccc1[N+](=O)[O-])Nc1ccc(N2CCOCC2)cc1,13µM*,-3%,-20%,1%,-18%,nt
CC1CC(=O)NN=C1c1ccc(N(C)C)c([N+](=O)[O-])c1 (stereo unspecified),?,2%,-25%,-12%[46.1 µM],-2%,-7%
C/C(=N\O)C(=O)C(CN1CCCCC1)CN1CCCCC1,1.6µM*,-4%,?,-11%[46.1 µM],-3%,?
Cc1ccc(C)n1-c1ccc(N2CCOCC2)nc1,?,-13%,13µM*,-18%[46.1 µM],-29%,?
